According to PubChem BioAssay AID687022 (Broad Institute, 2013):
Hit rate of the full screen: of about 1,000 compounds, about 360 (36%) were called active.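 How the source made its calls: active means Fitted curve of melting temperature shift crosses the 1.0 threshold at or below the sample's highest valid tested concentration; inconclusive means Flat fit with activity 30 to 70, or invalid fit; inactive means Opposite direction, flat within 30, or no crossing.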 These entries were drawn from the full list.

biological target: Fibroblast growth factor 22 (Homo sapiens) (UniProt Q9HCT0); assay: FGF22 ligand-induced thermal stabilization – biophysical, thermal shift, cherry-pick, FGF22 synaptogenesis inhibitor project, dose response (AID 687022); settings: recombinant FGF22 thermal shift, SYPRO orange melting; series mostly up to 38 µM; further: reference of the scale not given here
Sequence (Q9HCT0 whole entry, looked up): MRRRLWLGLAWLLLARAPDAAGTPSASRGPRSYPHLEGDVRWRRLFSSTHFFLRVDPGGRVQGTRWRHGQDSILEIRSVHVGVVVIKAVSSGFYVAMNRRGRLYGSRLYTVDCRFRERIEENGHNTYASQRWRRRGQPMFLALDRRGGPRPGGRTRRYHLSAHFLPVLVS

SMILES | Tm shift activity
CN(C)CC(=O)Nc1ccc2c(c1)[C@@H]1C[C@H](CC(=O)N(C)C)O[C@@H](CO)[C@@H]1O2 | inactive
O=C1COc2ccc(S(=O)(=O)N3CCCC3)cc2N1 | inactive
C[C@H]1CN([C@@H](C)CO)C(=O)c2cc(NS(=O)(=O)c3cn(C)cn3)ccc2O[C@H]1CN(C)Cc1ccccc1 | inactive
OC[C@H]1[C@@H](c2ccc(-c3cccnc3)cc2)[C@@H]2CN(Cc3ccccn3)CCCCN12 | inactive
O=C(C[C@H]1CC[C@H]2[C@@H](COC[C@@H](O)CN2C(=O)C2CC2)O1)NCc1ccncc1 | inactive
Cc1nn(C)cc1NC(=O)C[C@H]1CC[C@@H]2[C@@H](COc3ccc(NC(=O)NC(C)C)cc3C(=O)N2C)O1 | inactive
COc1cccc(NC(=O)N[C@H]2C=C[C@@H](CC(=O)N3CCN(C)CC3)O[C@H]2CO)c1 | inactive
O=C1C=CCCN1S(=O)(=O)/C=C/c1ccccc1 | inactive
CCOc1ccc(C(=O)CCC(=O)Nc2ccc(C)cn2)cc1 | inactive
CCC(CC)CN1CCC(CN2C(=O)C(=O)NC[C@@H]2CC(C)C)CC1 | inactive
O=C(C[C@H]1C[C@@H]2c3cc(NC(=O)NC4CCCC4)ccc3O[C@@H]2[C@H](CO)O1)NC1CCCC1 | inactive
Nc1nccc(-c2ccc(-n3cccc3)cc2)n1 | inactive
CO[C@H]1CN(C)C(=O)c2ccc(NS(=O)(=O)c3ccc(Cl)cc3)cc2OC[C@@H](C)N(C(=O)NC(C)C)C[C@H]1C | inactive
COCCNC(=O)CCc1nnc2ccc(N3CCC(C)CC3)nn12 | inactive
CC(C)(C)NC(=O)N1CCC(CO)(Cc2ccccc2Cl)CC1 | inactive
CC(=O)N1[C@H](CO)[C@H](c2ccccc2)[C@H]1CN(C(=O)c1cccc(F)c1)C(C)C | inactive
Cc1noc(C)c1S(=O)(=O)Nc1ccc2c(c1)CC(=O)N([C@@H](C)CO)C[C@@H](C)[C@@H](CN(C)Cc1ccc(Cl)c(Cl)c1)O2 | inactive
CCCNC(=O)N1[C@@H]2CN(C(=O)c3ccccc3)c3ccccc3[C@@H]2[C@@H]1CO | inactive
O=C(O)C1CSC(c2ccc3c(c2)OCO3)N1 (stereo not drawn) | inactive
OC[C@@H]1[C@H](c2ccc(Br)cc2)[C@@H]2CN(Cc3cncnc3)CCCCN12 | inactive
CO[C@H]1CN(C)C(=O)c2cc(NC(=O)CC(F)(F)F)ccc2OC[C@@H](C)N(C(C)=O)C[C@H]1C | inactive
CNC[C@H]1Oc2ccc(NC(=O)Nc3ccc(OC)cc3)cc2C(=O)N([C@H](C)CO)C[C@@H]1C | inactive
CNC[C@@H]1Oc2c(NS(=O)(=O)c3ccc(OC)cc3)cccc2C(=O)N([C@@H](C)CO)C[C@@H]1C | inactive
COc1ccc(S(=O)(=O)N(C)C[C@@H]2Oc3c(NC(=O)c4cc(C)nn4C)cccc3C(=O)N([C@H](C)CO)C[C@H]2C)cc1 | inactive
COc1ccc(S(=O)(=O)N/N=c2\oc3c(OC)cccc3cc2S(=O)(=O)c2ccc(C)cc2)cc1OC | inactive
O=C(N[C@H]1CC[C@@H](CCNS(=O)(=O)c2ccc(F)cc2)O[C@H]1CO)C1CCCC1 | inactive
CN1C(=O)c2cc(NC(=O)Cc3ccccc3)ccc2OC[C@@H]2O[C@H](CC(=O)O)CC[C@H]21 | inactive
CO[C@@H]1CN(C)C(=O)c2cc(NC(=O)NC(C)C)ccc2OC[C@@H](C)N(C)C[C@@H]1C | inactive
